We go through 22 compounds from PubChem BioAssay (EPA / NIEHS).

The term AC50 denotes the concentration giving half of the maximal activity seen.

The structures appear in SMILES notation. Calls of active or inactive are those of the source. How the source made its calls: active means hit-call score of the fitted dose curve at least 0.9, where 1 is the maximum; inactive means score below 0.9.

The target in assay [1] is Paired box protein Pax-6 (Homo sapiens) (UniProt P26367). Description: ATG_Pax6_CIS: Attagene CIS-FACTORIAL HepG2 Assay for human Paired Box 6 (PAX6) (AID 2282956). To be noted: HepG2 CIS-FACTORIAL PAX6 reporter transcription, RNA readout; actives raise or lower the signal. The method, boiled down: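 HepG2 cells transiently transfected with multiplexed cis-promoter reporter units (endogenous TF activity) were dosed for 24 h. Reporter mRNA was quantified by RT-PCR, 6-FAM labeling, HpaI digestion and capillary electrophoresis; bidirectional fitting versus DMSO baseline.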
Sequence of Paired box protein Pax-6 (Homo sapiens) (P26367 whole entry, looked up): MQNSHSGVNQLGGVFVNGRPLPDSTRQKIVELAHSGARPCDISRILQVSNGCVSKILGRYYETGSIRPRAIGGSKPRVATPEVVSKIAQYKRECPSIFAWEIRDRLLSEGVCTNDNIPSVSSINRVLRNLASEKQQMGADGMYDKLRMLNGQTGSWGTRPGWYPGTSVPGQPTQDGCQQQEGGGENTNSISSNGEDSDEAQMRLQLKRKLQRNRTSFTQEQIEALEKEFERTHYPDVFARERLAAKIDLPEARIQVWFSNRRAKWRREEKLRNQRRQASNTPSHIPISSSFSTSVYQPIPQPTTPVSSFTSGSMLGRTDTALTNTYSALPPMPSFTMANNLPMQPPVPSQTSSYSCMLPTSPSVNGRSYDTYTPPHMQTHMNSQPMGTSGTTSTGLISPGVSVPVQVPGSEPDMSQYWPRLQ

The nature of assay [2]: ATG_PXRE_CIS: Attagene CIS-FACTORIAL HepG2 Assay for human Pregnane X Receptor Element (PXRE) (AID 2282957). To be noted: HepG2 Attagene CIS-FACTORIAL PXRE reporter, mRNA; actives raise or lower the signal. A digest of the protocol:
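Cells: HepG2, transiently transfected reporter units under cis promoter control. Exposure: 24 h. Detection: reporter mRNA via RT-PCR/CE fluorescence; bidirectional fitting, DMSO-referenced.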

A short description of assay [3]: ATG_PPRE_CIS: Attagene CIS-FACTORIAL HepG2 Assay for human Peroxisome Proliferator-activated Response Element (PPRE) (AID 2282958). To be noted: HepG2 PPRE cis-element reporter, Attagene transcription factor profiling; actives raise or lower the signal. A digest of the protocol: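 HepG2, transient MRTU transfection (cis promoter elements, endogenous TFs). 24 h dosing. RNA → oligo(dT) RT → PCR → 6-FAM primer extension → HpaI digest → CE. Bidirectional fit vs DMSO.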

Assay [4] can be described thus: ATG_RORE_CIS: Attagene CIS-FACTORIAL HepG2 Assay for human RAR-related Orphan Receptor Element (RORE) (AID 2282959). To be noted: HepG2 Attagene cis-factorial RORE reporter, mRNA; actives raise or lower the signal. The method, boiled down:
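Transient MRTU transfection of human HepG2 liver cells (FuGene 6); 24 h compound exposure; TriZol RNA, oligo(dT) RT, PCR, FAM labeling, HpaI cut, CE fragment analysis. DMSO = negative control/baseline.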

Assay [5] in a line: ATG_Sox_CIS: Attagene CIS-FACTORIAL HepG2 Assay for human SRY-box transcription factor (SOX) (AID 2282960). To be noted: HepG2 Attagene cis-factorial SOX reporter, mRNA; actives raise or lower the signal. A digest of the protocol: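 Endogenous factor activity in human liver HepG2 cells carrying transfected cis-regulated reporter units. RNA taken 24 h post-dose, reverse-transcribed, PCR-amplified and sized by capillary electrophoresis. Gain or loss of signal fitted relative to DMSO.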

Assay [6] concerns the target Transcription factor Sp1 (Homo sapiens) (UniProt P08047). The assay can be described thus: ATG_Sp1_CIS: Attagene CIS-FACTORIAL HepG2 Assay for human Specificity Protein 1 (Sp1) (AID 2282961). To be noted: HepG2 Sp1 cis-reporter transcription, actives raise or lower the signal. The method, boiled down:
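Transient MRTU-transfected HepG2, 24 h compound exposure. Total RNA → oligo(dT) RT → PCR of reporter → 6-FAM primer extension → HpaI digest → CE. Endpoint fitted both directions vs DMSO.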

A short description of assay [7]: ATG_SREBP_CIS: Attagene CIS-FACTORIAL HepG2 Assay for human Sterol Regulatory Element Binding (SREBP) (AID 2282962). To be noted: HepG2 Attagene cis-factorial SREBP reporter, mRNA; actives raise or lower the signal. The method, boiled down:
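HepG2 cells transiently transfected with multiplexed cis-element reporter units report endogenous transcription factor activity. After 24 h of chemical exposure, reporter mRNA was quantified by RT-PCR, 6-FAM labelling, HpaI digestion and capillary electrophoresis; bidirectional fits used DMSO as baseline.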

In assay [8] the target is Signal transducer and activator of transcription 3 (Homo sapiens) (UniProt P40763). The assay can be described thus: ATG_STAT3_CIS: Attagene CIS-FACTORIAL HepG2 Assay for human Signal Transducer and Activator of Transcription 3 (STAT3) (AID 2282963). To be noted: HepG2, Attagene cis-factorial STAT3 reporter transcription; actives raise or lower the signal. The method, boiled down:
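Endogenous STAT3-responsive cis-element activity was read in transiently transfected HepG2 cells after 24 h treatment. Reporter transcripts were quantified via RT-PCR and capillary electrophoresis, with DMSO as negative control and bidirectional curve fitting.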

Assay [9] is described as follows: ATG_TA_CIS: Attagene CIS-FACTORIAL HepG2 Assay for human TA Basal Promoter (AID 2282964). To be noted: HepG2 Attagene CIS-factorial TA basal promoter reporter; actives raise or lower the signal. The method, boiled down: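 Background-control readout: TA basal promoter reporter mRNA, fitted in both directions relative to DMSO. Measured by RT-PCR and capillary electrophoresis 24 hours after treating HepG2 human liver cells transiently carrying multiplexed cis-regulated reporter constructs.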

The nature of assay [10]: ATG_TCF_b_cat_CIS: Attagene CIS-FACTORIAL HepG2 Assay for human T-Cell-Factor with beta-catenin (TCF/b-cat) (AID 2282965). To be noted: HepG2 TCF/beta-catenin cis-reporter transcription, actives raise or lower the signal. The method, boiled down:
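Endogenous transcription factor activity is captured through cis-promoter reporter constructs transiently introduced into human HepG2 liver cells. Induced reporter mRNA is measured after 24 h and fitted bidirectionally relative to DMSO.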

Sequence of Transcription factor Sp1 (Homo sapiens) (P08047 whole entry, looked up): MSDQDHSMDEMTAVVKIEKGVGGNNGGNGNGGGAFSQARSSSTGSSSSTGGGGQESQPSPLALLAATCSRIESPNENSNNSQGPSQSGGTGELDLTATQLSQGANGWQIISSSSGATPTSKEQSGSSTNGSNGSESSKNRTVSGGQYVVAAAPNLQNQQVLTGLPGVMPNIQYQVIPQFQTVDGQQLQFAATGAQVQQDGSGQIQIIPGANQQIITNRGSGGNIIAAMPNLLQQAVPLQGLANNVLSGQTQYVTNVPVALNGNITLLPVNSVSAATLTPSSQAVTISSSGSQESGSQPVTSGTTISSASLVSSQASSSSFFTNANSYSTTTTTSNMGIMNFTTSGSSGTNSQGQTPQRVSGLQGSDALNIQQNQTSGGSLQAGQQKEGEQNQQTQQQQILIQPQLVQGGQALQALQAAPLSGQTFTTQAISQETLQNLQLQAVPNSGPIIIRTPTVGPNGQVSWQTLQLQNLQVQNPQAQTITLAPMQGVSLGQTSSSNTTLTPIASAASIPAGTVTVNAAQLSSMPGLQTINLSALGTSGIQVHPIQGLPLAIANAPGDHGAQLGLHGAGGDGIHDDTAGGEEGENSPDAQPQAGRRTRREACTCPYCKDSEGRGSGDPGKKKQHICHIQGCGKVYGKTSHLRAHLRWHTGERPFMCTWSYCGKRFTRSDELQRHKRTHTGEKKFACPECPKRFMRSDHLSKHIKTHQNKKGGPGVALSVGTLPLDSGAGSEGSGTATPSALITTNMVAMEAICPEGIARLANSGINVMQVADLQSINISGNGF
Sequence of Signal transducer and activator of transcription 3 (Homo sapiens) (P40763 whole entry, looked up): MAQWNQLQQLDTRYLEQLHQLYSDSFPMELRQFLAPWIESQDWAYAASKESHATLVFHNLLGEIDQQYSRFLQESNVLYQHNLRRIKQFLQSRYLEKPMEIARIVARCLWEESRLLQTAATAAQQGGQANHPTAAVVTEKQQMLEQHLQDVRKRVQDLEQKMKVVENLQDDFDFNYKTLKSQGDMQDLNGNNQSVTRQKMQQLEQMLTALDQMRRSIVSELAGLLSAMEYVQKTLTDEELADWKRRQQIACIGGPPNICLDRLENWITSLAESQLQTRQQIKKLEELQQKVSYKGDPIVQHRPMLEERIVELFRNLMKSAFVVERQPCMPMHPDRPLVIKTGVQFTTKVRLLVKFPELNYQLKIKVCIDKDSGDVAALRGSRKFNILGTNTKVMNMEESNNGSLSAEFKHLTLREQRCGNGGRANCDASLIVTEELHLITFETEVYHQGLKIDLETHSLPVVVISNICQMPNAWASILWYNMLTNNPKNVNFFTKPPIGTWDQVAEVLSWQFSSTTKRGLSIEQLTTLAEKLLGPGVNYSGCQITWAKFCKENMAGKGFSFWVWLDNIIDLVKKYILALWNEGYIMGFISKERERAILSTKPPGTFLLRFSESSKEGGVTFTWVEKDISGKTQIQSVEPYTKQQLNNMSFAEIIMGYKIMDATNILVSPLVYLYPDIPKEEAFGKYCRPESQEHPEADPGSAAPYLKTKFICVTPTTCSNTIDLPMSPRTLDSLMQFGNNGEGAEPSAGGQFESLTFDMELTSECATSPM

Turning to `Cc1ccc(C(=O)c2ccccc2)cc1`, the compound was classed as inactive in [1], in [3], in assay [4], in assay [5], in assay [6] and in assay [7]. In addition, the call in [8], in assay [9] and in assay [10] was inactive. Besides, the AC50 in assay [2] was 30.4 µM (active).

For the compound `O=P(O)(O)CCC(F)(F)C(F)(F)C(F)(F)C(F)(F)C(F)(F)C(F)(F)F`, the result in assay [1], in assay [2], in [3], in assay [4], in [5] and in assay [6] was inactive. The outcome in [7], in [8], in assay [9] and in assay [10] was inactive.

Consider `C=CC(F)(F)C(F)(F)C(F)(F)C(F)(F)F`, for which the compound was called inactive in [1], in assay [2], in assay [3], in [4], in assay [5] and in assay [6]. Besides, the result in assay [7], in assay [8], in assay [9] and in assay [10] was inactive.

`COC1=CC(=O)C[C@@H](C)[C@]12Oc1c(Cl)c(OC)cc(OC)c1C2=O`: the compound was called inactive in assay [1], in assay [2], in assay [3], in assay [4], in assay [5] and in assay [6]. Besides, the compound was classed as inactive in [7], in assay [8] and in assay [9]. The concentration at half-maximal activity (AC50) in assay [10] is 20.4 µM (active).

For the compound `CCCCCCOC(=O)c1ccc(O)cc1`, the AC50 was 53.7 µM (active) in assay [1]; 13 µM (active) in [2]; 22.9 µM (active) in assay [3]; 51.2 µM (active) in assay [4]; 37.1 µM (active) in assay [6]; 33.4 µM (active) in [7]. Moreover, the result in assay [5], in [8], in [9] and in assay [10] was inactive.

Turning to `CCOC(C)=O`, the outcome in assay [1], in assay [2], in assay [3], in [4], in assay [5] and in assay [6] was inactive. Further, the call in assay [7], in assay [8], in assay [9] and in assay [10] was inactive.

In the case of `CC1CNCC(C)O1` (stereo not given), the compound was called inactive in assay [1], in [2], in assay [3], in assay [4], in assay [5] and in assay [6]. Besides, the result in assay [7], in assay [8], in assay [9] and in [10] was inactive.

On to `CC(=O)CC(C)C`, for which the compound was called inactive in assay [1], in assay [2], in [3], in assay [4], in assay [5] and in assay [6]. Also, the outcome in assay [7], in [8], in assay [9] and in [10] was inactive.

Regarding `CCCCCC(C)OC(=O)COc1ccc(Cl)c2cccnc12` (stereo not given), the call in assay [1], in [3], in assay [4], in [5], in assay [6] and in [7] was inactive. Further, the compound was classed as inactive in [8], in assay [9] and in assay [10]. The AC50 in assay [2] was 7.22 µM (active).

Take `O=C(O)CN(CCCN(CC(=O)O)CC(=O)O)CC(=O)O`: the call in [1], in [2], in assay [3], in [4], in assay [5] and in assay [6] was inactive. Also, the compound was called inactive in assay [7], in [8], in assay [9] and in assay [10].

Turning to `Oc1c(Cl)cc(Cl)cc1Sc1cc(Cl)cc(Cl)c1O`, the call in assay [1], in assay [5], in [6], in [7], in assay [8] and in assay [9] was inactive. The compound was classed as inactive in assay [10]. In addition, the figures for the concentration at half-maximal activity (AC50) in assay [2], in [3] and in assay [4] were 3.03 µM (active), 1.52 µM (active) and 2.56 µM (active), respectively.

`CC(C)(C)C1CCCCC1O` (stereo not given): the call in [1], in assay [2], in assay [3], in [4], in [5] and in [6] was inactive. The compound was classed as inactive in assay [7], in assay [8], in assay [9] and in assay [10].

In the case of `C=CC(=O)OCCC(F)(F)C(F)(F)C(F)(F)C(F)(F)C(F)(F)C(F)(F)C(F)(F)C(F)(F)F`, the outcome in assay [1], in assay [2], in assay [3], in assay [4], in assay [5] and in assay [6] was inactive. Further, the result in [7], in assay [8], in assay [9] and in [10] was inactive.

Consider `Brc1cc(Br)c(Oc2c(Br)cc(Br)c(Br)c2Br)cc1Br`, for which the call in assay [1], in [2], in assay [3], in assay [4], in assay [5] and in assay [6] was inactive. For the same compound, the call in assay [7], in assay [8], in [9] and in assay [10] was inactive.

With `NNC(=O)CCCCC(=O)NN`, the outcome in [1], in [2], in [3], in [4], in [5] and in [6] was inactive. The compound was classed as inactive in [7], in [8], in [9] and in assay [10].

Turning to `O=C(NCc1ncc(C(F)(F)F)cc1Cl)c1c(Cl)cccc1Cl`, the compound was called inactive in [1], in assay [3], in assay [4], in [5], in assay [6] and in assay [8]. The result in assay [9] and in assay [10] was inactive. Further, the AC50 was 0.799 µM (active) in assay [2] and 10.1 µM (active) in assay [7].

With `O=C1C=CC(=O)N1c1cccc(N2C(=O)C=CC2=O)c1`, the call in assay [1], in assay [2], in assay [3], in [4], in assay [5] and in assay [6] was inactive. Also, the call in assay [7], in [8], in assay [9] and in assay [10] was inactive.

`CCCCCCCCCCCC(=O)NCCCN(C)C`: the AC50 in assay [1] was 19.6 µM (active); in [2], 5.26 µM (active); in [4], 21.3 µM (active); in assay [7] it was 8.13 µM (active); in assay [9], 18.9 µM (active); in assay [10], 17.5 µM (active). The compound was called inactive in assay [3], in assay [5], in assay [6] and in assay [8].

For the compound `Oc1cccc2c(O)cccc12`, the result in assay [1], in assay [3], in assay [4], in assay [5], in [6] and in assay [7] was inactive. In addition, the result in [8], in assay [9] and in assay [10] was inactive. Also, the AC50 in assay [2] was 27.1 µM (active).

`O=C1OC(=O)C(F)(F)C1(F)F`: the call in assay [1], in assay [2], in [3], in [4], in [5] and in assay [6] was inactive. In addition, the compound was called inactive in assay [7], in assay [8], in [9] and in assay [10].

Consider `CCCCCCCCCCCC[N+](C)(C)CCCCCCCCCCCC`, for which the call in [1], in [2], in [3], in assay [5], in [6] and in assay [7] was inactive. For the same compound, the result in [8] was inactive. In addition, the half-maximal activity concentration (AC50) is 26.1 µM (active) in assay [4], 26.3 µM (active) in assay [9] and 25.4 µM (active) in assay [10].

Consider `CCCCCc1ccc(O)cc1`, for which the outcome in [1], in [3], in [4], in assay [5], in assay [6] and in assay [7] was inactive. For the same compound, the result in assay [8], in assay [9] and in [10] was inactive. The concentration at half-maximal activity (AC50) in assay [2] was 33.4 µM (active).
